A selection: hits, their analogues and other compounds. The true share with any hit is near 3%.
IP6K1 inhibitor: IP6K1 kinase inhibition. Q92551. IP6K1 kinase, ADP-Glo luminescence, 2 h; stronger effect = lower value. activity change, % (series mostly up to about 58 µM). 140,000 compounds, 0.81% hits; in the data active = activity change below about -25%; also: % is scaled to controls: 0 for no effect and ±100 for the full control effect
Target sequence (Q92551 whole entry, looked up): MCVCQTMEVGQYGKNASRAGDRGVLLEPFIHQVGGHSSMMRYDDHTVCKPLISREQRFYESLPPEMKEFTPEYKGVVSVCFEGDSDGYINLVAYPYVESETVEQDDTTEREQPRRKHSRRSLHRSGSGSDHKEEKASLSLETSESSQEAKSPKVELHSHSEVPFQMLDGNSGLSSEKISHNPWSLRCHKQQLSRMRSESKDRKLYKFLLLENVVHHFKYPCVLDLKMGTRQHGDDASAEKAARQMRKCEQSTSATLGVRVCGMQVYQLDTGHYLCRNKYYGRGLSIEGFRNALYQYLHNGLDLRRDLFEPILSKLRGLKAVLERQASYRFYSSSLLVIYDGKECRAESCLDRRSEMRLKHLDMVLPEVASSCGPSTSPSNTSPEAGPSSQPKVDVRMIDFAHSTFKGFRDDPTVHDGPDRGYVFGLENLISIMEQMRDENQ
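ADP-Glo luminescence measures ADP made by human IP6K1 during a 2 h RT reaction with ATP/IP6 (mix at 1.3 mM/130 uM); top library doses 57.5 and 19.1 uM final.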
SNCA expr inhib: reduces expression of the alpha-synuclein gene; HEK-293 SNCA-luciferase knock-in, luminescence, 24 h; Potency, µM (series often up to 57.2 µM), for inactives: top-dose activity change, negative = inhibition, hits mostly inhibitors; 140,000 compounds, 0.17% hits;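 also: potency is read from the fitted curve at half-maximal effect; plate controls were DMSO cells for no effect and cell-free wells for full effect; nearly all actives have a fitted effect of over 45% in size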
SNCA viab count: cell viability loss counter-screen; 150,000 compounds, 0.12% hits; Potency, µM (highest dose often 57.1 µM), for the others: top-dose activity change, negative = cytotoxicity, most hits filed as cytotoxic; AID 1671193; HEK-293-SNCA-luc viability, GF-AFC fluorescence, 24 h;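 also: potency is read from the fitted curve at half-maximal effect; 0% = DMSO-treated cells and -100% = medium-only wells without cells; nearly all actives have a fitted effect of over 30% in size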
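HEK-293-SNCA-luc cells (1500/well) plated 24 h, then exposed 24 h to a dilution series; GF-AFC added 30 min at 37C, fluorescence 405/540 nm; normalised to medium-only and DMSO wells, Hill fit.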
KDM5B inhibitor: KDM5B demethylase inhibition | KDM5B demethylase, FDH-coupled NADH fluorescence (FDH is formaldehyde dehydrogenase) | Potency, µM (series often up to 57.7 µM), most hits filed as inhibitors | 220,000 compounds, 2.6% hits | AID 1347165; also: potency is read from the fitted curve at half-maximal effect; 0% is about no effect; nearly all actives have a fitted effect of over 70% in size
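Coupled FDH/NAD⁺ fluorescence readout. KDM5BΔAP 200 nM final; compound titration, 10 min RT preincubation; substrate mix 12.5 µM H3K4me3, 25 µM 2-OG, 50 µM Fe(II), 100 µM ascorbate, 0.25 mM NAD⁺, 0.25 U/mL FDH; ΔRFU over 30 min.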
* hit, by the source's call; [ ] = remark or other dose. Unless noted, calls follow the shape of the dose curve; as a rule, active = well fitted curve in the direction sought with a large enough effect; inconclusive = small, poorly fitted or top-dose-only effect, or another doubt; inactive = no such curve, though single readings can be large; an effect the other way counts as inactive or inconclusive.

Results for COc1ccc2cc(C3CN(Cc4nc(C(N)=O)no4)CCO3)ccc2c1 (stereo not drawn) ?
IP6K1 inhibitor: -5.6; SNCA expr inhib: 36.5%; SNCA viab count: -4.6%; KDM5B inhibitor: 17.8µM*

How did COc1ccc(CC(=O)Nc2ccc3ncnc(N4CCCCC4)c3c2)c(Cl)c1 do in these assays?
IP6K1 inhibitor: 4.8; SNCA expr inhib: -18.4%; SNCA viab count: -28.4%; KDM5B inhibitor: 31.6µM*

What do the screens show for `Cc1cnc(N2CC3CCC(C2)N3CC(F)(F)F)s1`?
IP6K1 inhibitor: -8.2; SNCA expr inhib: -9.2%; SNCA viab count: -4.7%; KDM5B inhibitor: 56.2µM*

What do the screens show for `O=C(O)Cn1ccc2cc(OCCc3cccc(-c4cccc(F)c4)c3)cnc21`?
IP6K1 inhibitor: -1.1; SNCA expr inhib: -8.0%[87.6 µM]; SNCA viab count: -0.9%[87.6 µM]; KDM5B inhibitor: 39.8µM*

What do the screens show for `O=C(Nc1ccc(Cl)cc1F)N1CCc2nc3cc[nH]n3c(=O)c2C1`?
IP6K1 inhibitor: 0.0; SNCA expr inhib: 7.1%; SNCA viab count: -0.8%; KDM5B inhibitor: 31.6µM*

Results for COCCNc1ncc(-c2ccc(O)cc2)c2c1OCC2 ?
IP6K1 inhibitor: -15.8; SNCA expr inhib: 161.8%[87.6 µM]; SNCA viab count: -1.4%[87.6 µM]; KDM5B inhibitor: 31.6µM*

Results for CN1CCN(c2cc(=O)c3ccnc(-c4ccccc4F)c3o2)CC1 ?
IP6K1 inhibitor: -7.0; SNCA expr inhib: -40.3%[87.6 µM]; SNCA viab count: -14.7%[87.6 µM]; KDM5B inhibitor: 35.5µM*

Results for Cc1cccn2cc(COc3cccc(C(=O)O)c3)nc12 ?
KDM5B inhibitor: inactive

How did CC(C)NC(=O)c1ccc2nccn2c1 do in these assays?
IP6K1 inhibitor: -11.1; SNCA expr inhib: 16.6%[87.6 µM]; SNCA viab count: 1.3%[87.6 µM]; KDM5B inhibitor: 141µM*

How did Cc1cc(Cl)ccc1-c1ccc(C=O)cc1 do in these assays?
IP6K1 inhibitor: -17.9; SNCA expr inhib: 3.6%[87.6 µM]; SNCA viab count: -11.7%[87.6 µM]; KDM5B inhibitor: 79.4µM*

Results for O=C(Cn1c(=O)n(CCc2ccccc2)c(=O)c2sccc21)c1ccc(F)cc1 ?
KDM5B inhibitor: inactive

What do the screens show for `COc1ccccc1C(=O)NC1CCN(c2cc(-c3cccs3)[nH]n2)C1` (stereo not drawn)?
IP6K1 inhibitor: 4.5; SNCA expr inhib: -23.9%; SNCA viab count: inconclusive; KDM5B inhibitor: 15.8µM*

What do the screens show for `O=C(Cc1ccc(Cl)cc1)N1CCN(c2ccccc2O)CC1`?
KDM5B inhibitor: inactive

Results for Cc1nc2scc(CC(=O)NCC(C)C)n2c(=O)c1-c1cc(C)n(-c2ccc(F)cc2)n1 ?
IP6K1 inhibitor: 25.5; SNCA expr inhib: 1.7%; SNCA viab count: -3.6%; KDM5B inhibitor: inconclusive

How did COc1ccc(-c2ccnc(N[C@H]3CO[C@H]4[C@@H]3OC[C@H]4OC(=O)Nc3ccc(C(C)(C)C)cc3)n2)cc1 do in these assays?
IP6K1 inhibitor: 0.0; SNCA expr inhib: -11.4%; SNCA viab count: -11.0%; KDM5B inhibitor: 25.1µM*

How did O=C(CCNc1c(-c2cccc(F)c2)nc2cnccn12)NCc1ccccc1 do in these assays?
IP6K1 inhibitor: 9.0; SNCA expr inhib: 23.2%; SNCA viab count: inconclusive; KDM5B inhibitor: 25.1µM*

How did c1cncc(-c2ccnc(NCCCN3CCCc4ccccc43)n2)c1 do in these assays?
IP6K1 inhibitor: 2.5; SNCA expr inhib: -8.9%; SNCA viab count: 5.7%; KDM5B inhibitor: inconclusive

Results for O=C(CCn1c2c(c3ccccc31)CCCC2)N1CCc2nc3cc[nH]n3c(=O)c2C1 ?
IP6K1 inhibitor: 6.4; SNCA expr inhib: -26.5%; SNCA viab count: -2.1%; KDM5B inhibitor: inactive

What do the screens show for `CCCCNC(=O)Cc1csc2nc(C)c(-c3cc(C)n(-c4cccc(C)c4C)n3)c(=O)n12`?
IP6K1 inhibitor: -2.6; SNCA expr inhib: -17.4%; SNCA viab count: inconclusive; KDM5B inhibitor: 28.2µM*

How did Cc1ccc(F)cc1S(=O)(=O)NC1CCN(c2ccc(=O)n(CC3CC3)n2)CC1 do in these assays?
IP6K1 inhibitor: -0.2; SNCA expr inhib: inconclusive; SNCA viab count: -11.5%; KDM5B inhibitor: 28.2µM*

What do the screens show for `CCOc1ccc(-c2cc3c(=O)n(CCNC(=O)c4ccc(Cl)cc4)ccn3n2)cc1`?
IP6K1 inhibitor: -10.1; SNCA expr inhib: 86.5%; SNCA viab count: 7.7%; KDM5B inhibitor: inactive

How did CSc1ccc(/C=C/c2nc3ccccc3n2S(=O)(=O)c2cccc(Cl)c2)cc1 do in these assays?
IP6K1 inhibitor: -40.8*; SNCA expr inhib: inconclusive; SNCA viab count: -4.4%; KDM5B inhibitor: inconclusive

Results for O=C(O)CCCC(=O)N1CCN2C(=O)c3cc(-c4ccco4)ccc3NC(=O)[C@@H]2C1 ?
IP6K1 inhibitor: 3.1; SNCA expr inhib: 20.3%[87.6 µM]; SNCA viab count: 10.7%[87.6 µM]; KDM5B inhibitor: 39.8µM*

What do the screens show for `COc1ccccc1-c1cnc(Nc2cccnc2OC)c2c1CCO2`?
IP6K1 inhibitor: 25.7; SNCA expr inhib: 9.7%[87.6 µM]; SNCA viab count: -14.4%[87.6 µM]; KDM5B inhibitor: 35.5µM*

What do the screens show for `CNC(=O)c1cc(C2CC2)nc2onc(C3CCN(C(=O)Nc4ccc(C)c(F)c4)C3)c12` (stereo not drawn)?
IP6K1 inhibitor: -4.3

Results for CCOc1ccccc1Nc1nc(N)c(C(=O)c2ccc(CC)cc2)s1 ?
KDM5B inhibitor: inactive

Results for Cc1ccc(CC(=O)NC2CCN(c3nnc4cccc(C)n34)CC2)cc1 ?
IP6K1 inhibitor: 36.1; SNCA expr inhib: -20.8%; SNCA viab count: -1.2%; KDM5B inhibitor: 31.6µM*

Results for CN(C)CCCNc1oc(-c2ccco2)nc1S(=O)(=O)c1ccc2c(c1)OCCO2 ?
KDM5B inhibitor: inactive

How did CCc1nnc(NC(=O)c2nc(S(=O)(=O)Cc3cccc(C)c3)ncc2Cl)s1 do in these assays?
IP6K1 inhibitor: -4.1; SNCA expr inhib: inconclusive; SNCA viab count: 20µM*; KDM5B inhibitor: inactive

How did COc1ccc(-c2cc3c(=O)n(CCNC(=O)c4cccc5[nH]ccc45)ccn3n2)cc1 do in these assays?
IP6K1 inhibitor: -6.3; SNCA expr inhib: 76.5%; SNCA viab count: -14.0%; KDM5B inhibitor: 22.4µM*

What do the screens show for `COc1ccc2cc(C(=O)N3CCN4CCS(=O)(=O)N(C5CC5)C(=O)C4C3)[nH]c2c1` (stereo not drawn)?
IP6K1 inhibitor: -0.3; SNCA expr inhib: -4.0%; SNCA viab count: 1.4%; KDM5B inhibitor: inactive

Results for Cc1ccccc1CN(C)C(C)C(=O)Nc1ccc(N2CCCCC2)cc1 (stereo not drawn) ?
KDM5B inhibitor: inactive

How did FC(F)(F)c1ccnc(N2CC[C@H](c3nnc(-c4ccncc4)o3)C2)n1 do in these assays?
IP6K1 inhibitor: -5.2; SNCA expr inhib: -18.0%[87.6 µM]; SNCA viab count: -1.4%[87.6 µM]; KDM5B inhibitor: inconclusive

What do the screens show for `CCOCC1(C)COc2ccc(C(=O)Nc3cccc(Cl)c3)cc2N1` (stereo not drawn)?
IP6K1 inhibitor: 12.5; SNCA expr inhib: -35.1%[87.6 µM]; SNCA viab count: inconclusive; KDM5B inhibitor: inconclusive

What do the screens show for `O=C(NCCc1ccc(Cl)cc1)c1ccc2c(=O)n(-c3ccccc3)c(=O)[nH]c2c1`?
KDM5B inhibitor: inactive

How did Cc1cc(CNc2ccc(-c3nc(CCCc4ccccc4)no3)cn2)no1 do in these assays?
IP6K1 inhibitor: 22.2; SNCA expr inhib: 56.7%; SNCA viab count: -18.4%; KDM5B inhibitor: 28.2µM*
